The values below come from PubChem BioAssay (NCI).

Each structure is given as a SMILES string. This is part of a sample that, as a whole, favours compounds with a hit. Of some 83,000 tested, about 20% had one in any assay.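 Cell lines were cultured in 96-well plates, exposed to a single compound concentration, and assessed for percent growth 48 hours later.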 A number with no mark means an inactive call. Active and inactive are the calls of the source. Rule for the calls: active = growth percent below 10; inactive = the rest.

Test systems include HCT-15 colon; HT29 colon; SNB-75 CNS; SNB-19 CNS; U251 CNS; PC-3 prostate; SK-MEL-5 melanoma; UACC-62 melanoma; LOX IMVI melanoma; SK-MEL-28 melanoma; SK-MEL-2 melanoma; EKVX NSCLC; SN12C renal; UO-31 renal; TK-10 renal; ACHN renal; CAKI-1 renal; A498 renal; MOLT-4 leukemia; CCRF-CEM leukemia.
Common to all, as to test: NCI-60 one-dose screen, 48 h (100 = growth as untreated, 0 = no growth, -100 = all killed)
Holding throughout (conditions): 10 µM unless noted

`O=C(OCCCCOC(=O)n1cnc2ccccc21)n1cnc2ccccc21`: the growth in the experiment on HCT-15 colon is 103%; in the experiment on HT29 colon, 97%; with SNB-75 CNS it was 96%; in the experiment with SNB-19 CNS, 97.7%; in the experiment on U251 CNS it was 99.5%; in the experiment with PC-3 prostate, 91.8%. Besides, the growth in the experiment on SK-MEL-5 melanoma is 101%; with UACC-62 melanoma it was 96.3%; in the experiment on LOX IMVI melanoma, 92.9%; in the experiment with SK-MEL-28 melanoma, 108%; in the experiment on SK-MEL-2 melanoma, 101%; in the experiment on EKVX NSCLC, 98.7%. For the same compound, the growth with SN12C renal was 96%; with UO-31 renal, 78.9%; in the experiment on TK-10 renal it was 110%; with ACHN renal, 101%; with CAKI-1 renal, 93.2%; with A498 renal, 89.3%. In addition, the growth in the experiment on MOLT-4 leukemia was 86.2%.

As to `COc1ccc2c(c1)C(C)Cc1c(N(C)C)ncnc1N2C` (centres undefined), the growth with HCT-15 colon was 23.7%; with HT29 colon, 11.6%; with SNB-75 CNS, 14.3%; with SNB-19 CNS, 40.5%; in the experiment on U251 CNS, 28%; in the experiment on PC-3 prostate, 26.4%. For the same compound, the growth in the experiment on SK-MEL-5 melanoma was 19.4%; with UACC-62 melanoma, 27.6%; in the experiment on LOX IMVI melanoma it was 42.4%; in the experiment with SK-MEL-28 melanoma, 59.3%; with SK-MEL-2 melanoma, 32.9%; with EKVX NSCLC it was 41.2%. In addition, the growth in the experiment on SN12C renal was 43.6%; with UO-31 renal it was 56.6%; in the experiment with TK-10 renal, 29.9%; with ACHN renal, 46.8%; in the experiment on CAKI-1 renal it was 37.6%; with A498 renal, 2.02% (active). For the same compound, the growth in the experiment on CCRF-CEM leukemia was 18.6%; in the experiment on MOLT-4 leukemia it was 33.1%.

`Cc1oc2nc[nH]c(=O)c2c1C(=O)/C=C/c1ccc(Cl)cc1Cl`: the growth is 50.6% in the experiment with HCT-15 colon; 30.4% in the experiment with HT29 colon; 44.6% with SNB-75 CNS; 84% in the experiment with SNB-19 CNS; 85.1% with U251 CNS; 59.2% in the experiment with PC-3 prostate. Moreover, the growth with SK-MEL-5 melanoma was 81.6%; with UACC-62 melanoma it was 53.5%; in the experiment on LOX IMVI melanoma, 52.2%; in the experiment on SK-MEL-28 melanoma it was 89.1%; in the experiment with SK-MEL-2 melanoma, 91.3%; in the experiment with EKVX NSCLC, 117%. Further, the growth in the experiment with SN12C renal is 67%; in the experiment on UO-31 renal it was 67.6%; with TK-10 renal it was 123%; with ACHN renal, 66.4%; in the experiment on CAKI-1 renal it was 46.1%; in the experiment with A498 renal it was 94.3%. Besides, in the experiment on MOLT-4 leukemia, the growth was 86.8%.

Take `O=C(Cc1c(F)cccc1Cl)Nc1ccc(S(=O)(=O)Nc2ncccn2)cc1`: the growth with HCT-15 colon was 104%; with HT29 colon, 120%; in the experiment with SNB-75 CNS, 110%; in the experiment with SNB-19 CNS, 96%; with U251 CNS, 105%; in the experiment with PC-3 prostate it was 100%. Also, the growth with SK-MEL-5 melanoma is 100%; in the experiment with UACC-62 melanoma, 107%; in the experiment with LOX IMVI melanoma, 92.9%; in the experiment with SK-MEL-28 melanoma, 122%; with SK-MEL-2 melanoma it was 73.1%; with EKVX NSCLC, 100%. Also, the growth with SN12C renal is 96%; with UO-31 renal, 42.7%; with TK-10 renal, 112%; in the experiment with ACHN renal it was 100%; in the experiment with CAKI-1 renal, 91%; with A498 renal it was 98.4%. In addition, the growth in the experiment on MOLT-4 leukemia was 103%.

Consider `CCCCn1c(=O)c(C2CNC(=O)c3ccccc3N2)cc2ccccc21` (centres undefined), for which the growth with HCT-15 colon is 101%; with HT29 colon, 103%; in the experiment on SNB-75 CNS, 84%; in the experiment on SNB-19 CNS, 91%; in the experiment with U251 CNS, 98%; in the experiment with PC-3 prostate it was 106%. The growth in the experiment with SK-MEL-5 melanoma was 102%; in the experiment with UACC-62 melanoma, 88.4%; in the experiment on LOX IMVI melanoma it was 97.3%; with SK-MEL-28 melanoma, 102%; in the experiment on SK-MEL-2 melanoma, 106%; with EKVX NSCLC, 103%. The growth in the experiment on SN12C renal is 85.7%; in the experiment on UO-31 renal, 93.1%; with TK-10 renal, 109%; in the experiment with ACHN renal, 98.2%; with CAKI-1 renal, 85.8%; in the experiment on A498 renal, 88.7%. For the same compound, the growth with CCRF-CEM leukemia is 110%; in the experiment on MOLT-4 leukemia it was 46.4%.

Regarding `CC1(C)OC2COC3(C(=O)O)OC(C)(C)OC3C2O1` (centres undefined), the growth is 98.8% with HCT-15 colon; 99.8% in the experiment on HT29 colon; 87.2% in the experiment on SNB-75 CNS; 92.1% with SNB-19 CNS; 102% in the experiment on U251 CNS; 100% in the experiment with PC-3 prostate. Moreover, the growth is 102% in the experiment on SK-MEL-5 melanoma; 97.7% in the experiment on UACC-62 melanoma; 95.6% in the experiment on LOX IMVI melanoma; 107% with SK-MEL-28 melanoma; 93.1% in the experiment with SK-MEL-2 melanoma; 97% in the experiment with EKVX NSCLC. The growth is 91.4% in the experiment on SN12C renal; 92.3% in the experiment on UO-31 renal; 94.7% with TK-10 renal; 94.4% in the experiment with ACHN renal; 103% in the experiment on CAKI-1 renal; 91.7% in the experiment on A498 renal. Further, in the experiment with MOLT-4 leukemia, the growth is 104%.

On to `CN1CCN(CCCOc2ccc3nc(Nc4ccc(C(F)(F)F)c(Cl)c4)ccc3c2)CC1`, for which the growth with HCT-15 colon is -36.9% (active); with HT29 colon, -67.2% (active); with SNB-75 CNS, 4.61% (active); in the experiment on SNB-19 CNS it was -41.2% (active); in the experiment with U251 CNS, -62.3% (active); in the experiment on PC-3 prostate it was 8.45% (active). The growth in the experiment on SK-MEL-5 melanoma is 34.1%; with UACC-62 melanoma, -36.3% (active); in the experiment with LOX IMVI melanoma, -83.1% (active); with SK-MEL-28 melanoma it was -73.2% (active); in the experiment on SK-MEL-2 melanoma, 8.88% (active); in the experiment on EKVX NSCLC, 38.7%. For the same compound, the growth was 25% in the experiment with SN12C renal; -8.8% (active) in the experiment with UO-31 renal; 18.9% with TK-10 renal; 3.12% (active) with ACHN renal; 3.08% (active) with CAKI-1 renal; 63.3% with A498 renal. Moreover, in the experiment with MOLT-4 leukemia, the growth is -35.7% (active).

`CCN1C(=O)N(CC)C2C1NN=c1s/c(=C\c3ccccn3)c(=O)n12` (centres undefined): the growth is 33.5% in the experiment on HCT-15 colon; 6.69% (active) in the experiment on HT29 colon; -24.4% (active) in the experiment on SNB-75 CNS; 34.1% in the experiment with SNB-19 CNS; 28.3% in the experiment on U251 CNS; 24.4% in the experiment with PC-3 prostate. For the same compound, the growth in the experiment with SK-MEL-5 melanoma was 5.18% (active); in the experiment on UACC-62 melanoma it was 39.8%; in the experiment with LOX IMVI melanoma, 42.6%; with SK-MEL-28 melanoma, 57.3%; with SK-MEL-2 melanoma, 39.9%; in the experiment with EKVX NSCLC it was 61.7%. Besides, the growth in the experiment with SN12C renal was 40.7%; in the experiment on UO-31 renal, 43.8%; in the experiment on TK-10 renal it was 51.2%; with ACHN renal, 43.4%; with CAKI-1 renal it was 30.2%; with A498 renal, -29.2% (active). For the same compound, the growth with MOLT-4 leukemia was 42.5%.
